An excerpt weighted towards active compounds, which were near 2.9% of everything screened.
EPAC1 ag val = Validation qHTS for agonist of cAMP-regulated guanine nucleotide exchange factor 3 (EPAC1); EPAC1 Rap1b BODIPY-GDP exchange, fluorescence; AID 1645883, 2021; Rap guanine nucleotide exchange factor 3 (Homo sapiens), O95398; actives 1% (n = 16,000); Potency, µM, most hits filed as activators; further: nearly all actives have a fitted effect of over 70% in size
EPAC2 ant val = Validation qHTS for antagonist of cAMP-regulated guanine nucleotide exchange factor 4 (EPAC2); Rap guanine nucleotide exchange factor 4 (Homo sapiens), Q8WZA2; EPAC2 Rap1B BODIPY-GDP exchange, fluorescence; Potency, µM (highest dose often 112 µM), most hits filed as inhibitors; actives 1.7% (n = 16,000); AID 1645886, 2021; further: nearly all actives have a fitted effect of over 40% in size
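Fluorescent exchange read-out: 100 nM EPAC2 with 250 nM RAP1B–BODIPY-GDP and 50 uM GDP; BODIPY-GDP release lowers fluorescence. Read at 480/540 nm every 5 min for 30 min at room temperature; normalized to 6.5 mM cAMP.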
Numbers stand for hits; ! = a repeat was not active. The call rests on the fitted dose curve; in most records, active means well fitted curve in the direction sought with a large enough effect; inconclusive means small, poorly fitted or top-dose-only effect, or another doubt; inactive means no such curve, though single readings can be large; an effect the other way counts as inactive or inconclusive.

Results for Nc1ncnc2c1nc(Br)n2C1OC2COP(=O)(O)O[C@@H]2C1O (some centres not stated) ?
EPAC1 ag val: 0.45µM; EPAC2 ant val: 1.3µM

How did Cc1cnc(-n2ncc(C(=O)N(C)CCc3ccccn3)c2-c2cccs2)nc1-c1ccc(F)cc1 do in these assays?
EPAC1 ag val: inactive; EPAC2 ant val: inactive

What do the screens show for `Cc1nc2sccn2c1CN1CCOc2ccc(CN3C[C@@H](C)O[C@@H](C)C3)cc2C1`?
EPAC1 ag val: inactive; EPAC2 ant val: inactive

Results for O=S(=O)(N(Cc1ccccc1)[C@@H](CO)Cc1ccccc1)N(Cc1ccccc1)[C@@H](CO)Cc1ccccc1 ?
EPAC1 ag val: inactive; EPAC2 ant val: inactive

Results for O=C(C[n+]1cccc2cc(Cl)ccc21)c1ccc(I)cc1 ?
EPAC1 ag val: inactive; EPAC2 ant val: inactive

What do the screens show for `CO[C@H]1[C@H](NC(=O)c2ccco2)c2ccccc2C12CCN(Cc1cc(Cl)ccc1O)CC2`?
EPAC1 ag val: inactive; EPAC2 ant val: inactive

Results for CC(CN1c2ccccc2Sc2cccnc21)N(C)C (configuration not stated) ?
EPAC1 ag val: inactive; EPAC2 ant val: inactive

What do the screens show for `Nc1ncnc2c1nc(Br)n2C1CC(O)C(CO)O1` (configuration not stated)?
EPAC1 ag val: inactive; EPAC2 ant val: inactive

What do the screens show for `CC(C(=O)O)c1cccc(Oc2ccccc2)c1` (configuration not stated)?
EPAC1 ag val: inactive; EPAC2 ant val: inactive

What do the screens show for `CC(/C=C/c1cccc(Oc2ccc(F)cc2)c1)N(O)C(N)=O` (configuration not stated)?
EPAC1 ag val: inactive; EPAC2 ant val: 79µM

What do the screens show for `CCC(C)[C@H]1COCCS(=O)(=O)N1Cc1ccc(Br)cc1` (some centres not stated)?
EPAC1 ag val: inactive; EPAC2 ant val: 10µM

Results for N[C@H](C(=O)O)[C@@H](O)c1ccc(O)c(O)c1 ?
EPAC1 ag val: inconclusive; EPAC2 ant val: 79.4µM

Results for COc1ccc2ccc(=O)oc2c1CC=C(C)C ?
EPAC1 ag val: inactive; EPAC2 ant val: inconclusive

How did CC(=O)OCC(=O)[C@@]1(O)CC[C@H]2[C@@H]3CCC4=CC(=O)CC[C@]4(C)C3=CC[C@@]21C do in these assays?
EPAC1 ag val: inactive; EPAC2 ant val: inactive

Results for C[C@@H](/C=C\c1cccc(Oc2ccc(F)cc2)c1)N(O)C(N)=O ?
EPAC1 ag val: inactive; EPAC2 ant val: 25µM

What do the screens show for `CC(C)C[C@H](CO)N(Cc1ccccc1)S(=O)(=O)N(Cc1ccccc1)[C@@H](CO)CC(C)C`?
EPAC1 ag val: inactive; EPAC2 ant val: inconclusive

How did COc1cc(-c2ccc(N=Nc3ccc4c(S(=O)(=O)O)cc(S(=O)(=O)O)c(N)c4c3O)c(OC)c2)ccc1N=Nc1ccc2c(S(=O)(=O)O)cc(S(=O)(=O)O)c(N)c2c1O do in these assays?
EPAC1 ag val: inactive; EPAC2 ant val: 28.2µM!

What do the screens show for `Nc1ncnc2c1nc(Sc1ccc(Cl)cc1)n2[C@H]1OC2COP(=O)(O)O[C@@H]2C1O` (some centres not stated)?
EPAC1 ag val: 0.178µM; EPAC2 ant val: 0.501µM

Results for CCc1nc(CN2CCOc3ccc(C(O)C4CCCCC4)cc3C2)c(C)[nH]1 (configuration not stated) ?
EPAC1 ag val: inactive; EPAC2 ant val: inactive

Results for CC(C)(C)[C@H]1CCC(=O)N([C@H](CN=[N+]=[N-])Cc2ccccc2)CC1 ?
EPAC1 ag val: inactive; EPAC2 ant val: 56.2µM

Results for CCCCCCCCCCCCCCCC(=O)OC[C@H](O)[C@H]1OC(=O)C(O)=C1O ?
EPAC1 ag val: inactive; EPAC2 ant val: inactive

What do the screens show for `C=CS(=O)(=O)N(Cc1ccccc1Br)[C@H](CO)Cc1ccccc1`?
EPAC1 ag val: inactive; EPAC2 ant val: 35.5µM

Results for CC(C)[C@@H](C)/C=C/[C@@H](C)[C@H]1CC[C@H]2/C(=C/C=C3\C[C@@H](O)CC[C@@H]3C)CCC[C@]12C ?
EPAC1 ag val: inactive; EPAC2 ant val: inactive

What do the screens show for `COc1ccc(CN2CCOc3ccc(CN4CCC(Oc5cccnc5)CC4)cc3C2)c(F)c1`?
EPAC1 ag val: inactive; EPAC2 ant val: inactive

How did Cc1nc2ccccn2c(=O)c1CCN1CCC(C(=O)c2ccc(F)cc2)CC1 do in these assays?
EPAC1 ag val: inactive; EPAC2 ant val: inactive

Results for CC(=O)Oc1ccc2c(c1)CCC1C2CC[C@]2(C)C(OC(C)=O)CCC12 (some centres not stated) ?
EPAC1 ag val: inconclusive; EPAC2 ant val: inactive

How did Nc1nc2c(nc(Br)n2[C@@H]2O[C@H]3COP(=O)(O)O[C@H]3[C@@H]2O)c(=O)[nH]1 do in these assays?
EPAC1 ag val: inactive; EPAC2 ant val: inactive

Results for C(=C\c1ccnc2ccccc12)/c1ccnc2ccccc12 ?
EPAC1 ag val: inactive; EPAC2 ant val: inactive

What do the screens show for `CCCCN(CCCC)c1ccc(/C=C/c2ccnc3ccccc23)cc1`?
EPAC1 ag val: 112µM; EPAC2 ant val: inactive

What do the screens show for `C=CS(=O)(=O)N(Cc1ccccc1)[C@H](CO)CC(C)C`?
EPAC1 ag val: inactive; EPAC2 ant val: 79.4µM

How did CCCCCCCCCCCCCCCCCCN(CCCCCCCCCCCCCCCCCC)c1ccc(/C=C/c2ccnc3ccccc23)cc1 do in these assays?
EPAC1 ag val: inactive; EPAC2 ant val: inactive

Results for OC1(c2ccc3c(c2)CN(Cc2nccs2)CCO3)CCN(c2ccccc2F)CC1 ?
EPAC1 ag val: inconclusive; EPAC2 ant val: inactive

How did COc1cccc(C2(CC(=O)N3CCN(c4ccccc4O)CC3)CC(=O)N(C3CCCC3)C2=O)c1 (configuration not stated) do in these assays?
EPAC1 ag val: inactive; EPAC2 ant val: inconclusive

Results for Nc1ncnc2c1nc(Cl)n2C1OC(CO)C(O)C1O (configuration not stated) ?
EPAC1 ag val: inactive; EPAC2 ant val: inactive

How did CSc1nc(C(=O)N2CCc3c(cnc(C)c3CNC(=O)c3ccc4c(c3)OCO4)C2)cs1 do in these assays?
EPAC1 ag val: inactive; EPAC2 ant val: inactive

What do the screens show for `C=Nc1ccc(/C=C/c2ccnc3ccccc23)cc1`?
EPAC1 ag val: 100µM; EPAC2 ant val: inactive

Results for COc1cccc2c1C(=O)c1c(O)c3c(c(O)c1C2=O)C[C@@](O)(C(=O)CO)C[C@@H]3O[C@H]1C[C@H](N)[C@H](O[C@@H]2CCCCO2)[C@H](C)O1 ?
EPAC1 ag val: inactive; EPAC2 ant val: inactive

What do the screens show for `NC(Cc1ccccc1)C(=O)O` (configuration not stated)?
EPAC1 ag val: inactive; EPAC2 ant val: inactive

Screening results as filed in PubChem BioAssay.
